The sample as a whole holds a higher share of hits than the screen did.
Pf Dd2 inh = qHTS Primary assay for Inhibitors of Plasmodium falciparum Dd2 growth in vitro. P. falciparum Dd2 growth, SYBR Green, 72 h. Potency, µM (highest dose often 28.9 µM), inactives show at the top dose activity, negative = inhibition, hits mostly inhibitors. hit rate 4.3% among 120,000; active = well fitted inhibition curve with a large enough effect;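 also: plate controls were DMSO vehicle for no effect and reference drug for full effect; nearly all actives have a fitted effect of over 65% in size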
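Readout: SYBR Green fluorescence, 485 nm excitation, 535 nm emission, after ~16 h lysis at 37C. Before that, Dd2-infected red cells (2.5% hematocrit) grew 72 h with compound, 29 uM top final concentration.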
Starred values were filed as active, the others as inactive; [ ] = another dose, or the depositor's remark. Potency is read from the fitted curve at half-maximal effect.

`CC1=C[C@@H](CNC(=O)c2cccnc2)[C@H](C(C)C)C[C@H]1CC(=O)N1CCN(C)CC1` gave Pf Dd2 inh inactive.
Screening Cc1ccc(C(=O)N(C)CC2CCOCC2)cc1F returned Pf Dd2 inh -13%.
CCOc1ccc(NCc2cccn2-c2nnc(N3CCC(C(=O)NC(C)c4ccccc4)CC3)s2)cc1 (configuration not stated) was read as Pf Dd2 inh inactive.
Screening Cc1ccc(C)c(N2CCN(c3nc4ccc(C(=O)c5ccccc5)cc4n4cnnc34)CC2)c1 returned Pf Dd2 inh -11%.
`CC(=O)N1CC2(CCN(Cc3ccc(Cl)cc3)CC2)Cc2ccccc21` gave Pf Dd2 inh -21%.
Screening O=C1CCCCCN1C1CCN(Cc2ccccc2)CC1 returned Pf Dd2 inh -21%[44.1 µM].
For O=C(c1ccccc1)N1CCCN(c2cc(-c3ccc(Cl)cc3)[nH]n2)CC1 the results were Pf Dd2 inh 0%.
`CC[C@H]1CN(C(C)=O)CC[C@H]1CC(=O)NC1CC1` gave Pf Dd2 inh inactive.
COc1cccc(CC(=O)NCCC2CCN(C(=O)Nc3cc(F)cc(F)c3)CC2)c1 was read as Pf Dd2 inh inactive.
For COc1ccc2c(CNCCc3cccs3)c(C(=O)O)n(Cc3ccc(F)cc3Cl)c2c1 the results were Pf Dd2 inh inactive.
For CCc1noc(-c2cn(C3CCN(C(=O)c4cccc(Br)c4)C3)nn2)n1 (configuration not stated) the results were Pf Dd2 inh inactive.
For O=S(=O)(c1ccc(F)cc1F)N1CCCC(Cn2c(C3CC3)nc3cccnc32)C1 (configuration not stated) the results were Pf Dd2 inh inactive.
Screening O=C(Cn1cccc1-c1nc(-c2ccc(F)cc2)no1)Nc1cccc(F)c1 returned Pf Dd2 inh -4%.
COc1cncc([C@@H](NC(=O)c2scc3c2OCCO3)C2CC(O)C2)c1 (some centres not stated) was read as Pf Dd2 inh -19%.
Screening c1ccc(-n2cc(CN3CCC(Oc4ccncc4)CC3)nn2)cc1 returned Pf Dd2 inh -22%.
Screening O=C1Nc2ccccc2OCC12CCN(Cc1cccc3ccccc13)CC2 returned Pf Dd2 inh inactive.
COc1ccc(CCC(=O)N2CCCCCCNC(=O)CC2)cc1 was read as Pf Dd2 inh -28%.
For O=C(Nc1ccc(Cl)c(C(F)(F)F)c1)c1ccc2c(c1)CCN2S(=O)(=O)c1ccccc1 the results were Pf Dd2 inh 8.9µM*.
Cc1ccc(-n2c(/C=C/c3ccc(Br)s3)nc3ccccc3c2=O)cc1 was read as Pf Dd2 inh 10%.
Screening COc1cccc(C(=O)c2sc(Nc3ccc(C)cc3C)c(S(=O)(=O)c3ccccc3)c2N)c1 returned Pf Dd2 inh 10µM*.
`COc1ccc(C(=O)Nc2ccc3nc(N4CCC(C)CC4)cc(C)c3c2)cc1` gave Pf Dd2 inh -12%.
For COCCNC(=O)c1ccc2c(c1)N(Cc1cc(C)ccc1C)C(=O)c1ccccc1S2=O (configuration not stated) the results were Pf Dd2 inh inactive.
`Cc1cc(NC(=O)c2ccc3c(c2)N(Cc2cccc(Cl)c2)C(=O)c2ccccc2S3=O)ccc1Br` (configuration not stated) gave Pf Dd2 inh 10µM*.
`Cc1cc(C)c(S(=O)(=O)c2nnn3c2nc(NC2CCCC2)c2ccccc23)c(C)c1` gave Pf Dd2 inh 11µM*.
For COCCOCC1(CNC(=O)COc2ccccc2)C[C@@H](O)[C@@H](O)C1 (some centres not stated) the results were Pf Dd2 inh -8%[44.1 µM].
`CN1CCN(c2nc3c(c(=O)[nH]2)CCN(Cc2ccc(Cl)c(F)c2)CC3)CC1` gave Pf Dd2 inh inactive[5.79 µM].
O=C(Nc1cccc(-c2nnc3n2CCCC3)c1)Nc1ccccc1F was read as Pf Dd2 inh 8%.
Screening CC(=O)N1CCc2nn(CC(=O)Nc3cccc(F)c3)c(=O)cc2C1 returned Pf Dd2 inh 46%.
`Cc1noc(C)c1-c1cc(-c2ccccc2O)cn2cncc12` gave Pf Dd2 inh 14µM*.
`CCCN(CC1CCOC1)C(=O)c1cc(Cl)ccc1F` (configuration not stated) gave Pf Dd2 inh 36%[5.79 µM].
For Cc1ccc(OCC(=O)N2CCN(CCc3ccncc3)CC2)cc1C the results were Pf Dd2 inh 10µM*.
For COC(=O)c1ccccc1NC(=O)c1c(OC)cc(=O)n2c1CCCC2 the results were Pf Dd2 inh 0%.
Cc1ccc(C2=NC3(CCN(C(=O)c4ccc5c(c4)OCO5)CC3)ON2)cc1 was read as Pf Dd2 inh inactive.
O=C(c1ccccc1)N1CCOCC12CCN(Cc1ccc3[nH]ccc3c1)CC2 was read as Pf Dd2 inh -7%[44.1 µM].
`Cc1ccc(CN2Cc3[nH]cnc3C[C@H]2c2nc(-c3ccc4ccccc4c3)no2)cc1` gave Pf Dd2 inh -29%[44.1 µM].
For C=CCC1(C(=O)O)CCCN(Cc2cnc(NCc3ccccc3)nc2)C1 (configuration not stated) the results were Pf Dd2 inh 7%.
Screening CN(C)CCCNC(=O)C1CCCN(S(=O)(=O)c2ccccc2)CCC(=O)NCC1 (configuration not stated) returned Pf Dd2 inh inactive.
For COc1ccc(NC(=O)c2oc3ccc(S(=O)(=O)N4CCCCC4)cc3c2C)cc1Cl the results were Pf Dd2 inh 11µM*.
O=C(CCc1nc2ccccc2s1)N1CCC(N2CC3CC(C2)[C@H]2CCCC(=O)N2C3)CC1 (some centres not stated) was read as Pf Dd2 inh -26%.
Cc1ccc(NC(=O)N2C[C@@H](F)C[C@H]2C(=O)N2CCCCC2)c(C)c1 was read as Pf Dd2 inh 37%.
O=C(NCc1c[nH]c2ncccc12)c1cccc2[nH]ccc12 was read as Pf Dd2 inh -21%[44.1 µM].
`OCc1cccc(-c2ccc3ncc(Nc4ccccc4Cl)n3n2)c1` gave Pf Dd2 inh 4µM*.
For CCCCCNc1ncnc2c1CN(c1ccccc1F)C(=O)CN2C the results were Pf Dd2 inh 9%.
Screening CCOC(=O)c1c(C)sc(-c2c(-c3ccc4c(c3)OCCO4)[nH]c3c2c(=O)n(C)c(=O)n3C)c1O returned Pf Dd2 inh 8.9µM*.
Screening CC[C@H]1CN(S(=O)(=O)c2ccccc2)CC[C@H]1CC(=O)N1CCOCC1 returned Pf Dd2 inh inactive.
Screening CCN(C(=O)Cn1cccc1-c1nc(-c2ccc(OC)c(F)c2)no1)c1ccccc1 returned Pf Dd2 inh inactive.
Screening Cc1cn2nnc(C(=O)N3CCC(C(=O)NCc4cccc(Cl)c4)CC3)c2c(=O)[nH]1 returned Pf Dd2 inh 4.5µM*.
`CCc1nc2c(c(-c3ccc(O)cc3)n1)CCN(C(=O)Nc1ccc(Cl)cc1)CC2` gave Pf Dd2 inh inactive.
`CCOC(=O)c1c(NC(=O)CS(=O)(=O)c2ccc(C)cc2)sc2c1CCC(C)C2` (configuration not stated) gave Pf Dd2 inh 42%.
Screening COc1cccc(CC(=O)N2CCC3(CC2)CC(N(C(=O)NC(C)C)C2CC2)CCO3)c1 (configuration not stated) returned Pf Dd2 inh 17%.

Screening results: PubChem, National Center for Advancing Translational Sciences (NCATS)
